Assay results: ChEMBL document CHEMBL3988442, “University of Dundee, Small-Polar-MMV Screening Library” (2021)
For some assays here: Entries with a potency or affinity are not part of this list.

Assays:
Parameters in all cases: scale not given: direction of the effect not stated beside the values
[1] = target: Protein translocase subunit SecA (Escherichia coli (strain K12)) (UniProt P10408); test: Assay to Identify E. coli SecA ATPase Inhibitors; format: functional; conditions: 30 µM
[2] = target: T1, Ubiquitin-activating enzyme e1, putative (Leishmania donovani (strain BPK282A1)) (UniProt E9BSI1); test: Leishmania donovani Ubiquitin Activating Enzyme (LdE1); format: functional; conditions: 30 µM
T1 sequence (whole entry): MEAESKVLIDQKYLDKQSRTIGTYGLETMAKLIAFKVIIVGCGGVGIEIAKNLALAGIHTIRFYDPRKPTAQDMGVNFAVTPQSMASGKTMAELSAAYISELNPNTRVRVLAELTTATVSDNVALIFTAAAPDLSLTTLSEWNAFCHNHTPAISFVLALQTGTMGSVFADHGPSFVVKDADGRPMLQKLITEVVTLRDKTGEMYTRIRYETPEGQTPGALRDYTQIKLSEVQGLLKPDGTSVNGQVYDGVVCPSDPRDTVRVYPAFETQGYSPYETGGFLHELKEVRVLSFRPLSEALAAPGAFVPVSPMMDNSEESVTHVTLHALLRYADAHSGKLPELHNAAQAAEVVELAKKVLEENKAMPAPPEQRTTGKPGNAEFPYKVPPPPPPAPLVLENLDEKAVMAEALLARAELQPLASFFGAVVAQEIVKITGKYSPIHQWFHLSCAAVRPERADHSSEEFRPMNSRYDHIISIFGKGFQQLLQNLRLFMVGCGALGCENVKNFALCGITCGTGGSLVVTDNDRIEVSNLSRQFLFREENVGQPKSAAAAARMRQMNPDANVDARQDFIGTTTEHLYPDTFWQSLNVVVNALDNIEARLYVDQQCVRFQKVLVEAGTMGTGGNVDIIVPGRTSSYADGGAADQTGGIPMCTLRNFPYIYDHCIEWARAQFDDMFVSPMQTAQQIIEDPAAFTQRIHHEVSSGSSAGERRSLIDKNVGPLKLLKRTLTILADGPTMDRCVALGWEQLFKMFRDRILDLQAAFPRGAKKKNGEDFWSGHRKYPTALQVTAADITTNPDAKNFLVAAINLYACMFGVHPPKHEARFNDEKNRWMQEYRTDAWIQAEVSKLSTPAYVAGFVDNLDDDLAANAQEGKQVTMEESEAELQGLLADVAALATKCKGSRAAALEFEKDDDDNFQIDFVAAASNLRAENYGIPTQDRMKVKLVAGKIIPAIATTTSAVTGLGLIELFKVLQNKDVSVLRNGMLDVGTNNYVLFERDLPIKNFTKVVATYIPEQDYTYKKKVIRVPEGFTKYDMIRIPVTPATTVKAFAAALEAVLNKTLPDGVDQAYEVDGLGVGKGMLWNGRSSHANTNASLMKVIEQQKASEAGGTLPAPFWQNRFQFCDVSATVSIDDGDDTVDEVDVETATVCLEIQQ

[3] = target: AMP-activated protein kinase, AMPK (Homo sapiens) (UniProt P54646+O43741+P54619+Q9UGJ0+Q9Y478+Q13131+Q9UGI9); test: AMP-dependent Kinase enzyme assay. An in vitro enzyme assay that detects ADP turnover that is directly proportional to AMPK activity. This uses naive AMPK that is activated during the assay with MK-8722; format: functional; conditions: 30 µM
[4] = target: Sialic acid-binding Ig-like lectin 9 (Homo sapiens) (UniProt Q9Y336); test: Hs-Siglec9 ALPHAscreen SOP 20170721; conditions: 10 µM
Sequence of Sialic acid-binding Ig-like lectin 9 (Homo sapiens) (Q9Y336 whole entry): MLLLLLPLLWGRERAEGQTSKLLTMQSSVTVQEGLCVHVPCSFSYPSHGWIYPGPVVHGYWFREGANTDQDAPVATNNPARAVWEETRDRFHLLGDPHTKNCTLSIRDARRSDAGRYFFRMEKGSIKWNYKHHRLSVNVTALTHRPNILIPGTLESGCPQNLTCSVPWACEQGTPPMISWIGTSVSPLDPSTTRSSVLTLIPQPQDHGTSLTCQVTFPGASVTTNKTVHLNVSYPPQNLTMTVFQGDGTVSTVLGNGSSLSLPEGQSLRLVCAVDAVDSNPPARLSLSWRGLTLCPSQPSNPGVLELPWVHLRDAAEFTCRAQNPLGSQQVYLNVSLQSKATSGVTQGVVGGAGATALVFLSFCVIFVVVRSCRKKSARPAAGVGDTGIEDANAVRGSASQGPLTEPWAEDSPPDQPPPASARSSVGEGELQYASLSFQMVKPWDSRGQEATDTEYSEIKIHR

[5] = tested on: Trypanosoma cruzi; test: Trypanosoma cruzi phosphomannomutase and mannose-1-phosphate guanylyltransferase assay; format: functional; conditions: 10 µM
[6] = target: T2, Arginase-2, mitochondrial (Homo sapiens) (UniProt P78540); test: in vitro enzyme assay to detect the production of urea directly proportional to the activity of Arginase II; format: functional; conditions: 33.3 µM; also: in the data most compounds retested in dose-response had high values
T2 sequence (whole entry): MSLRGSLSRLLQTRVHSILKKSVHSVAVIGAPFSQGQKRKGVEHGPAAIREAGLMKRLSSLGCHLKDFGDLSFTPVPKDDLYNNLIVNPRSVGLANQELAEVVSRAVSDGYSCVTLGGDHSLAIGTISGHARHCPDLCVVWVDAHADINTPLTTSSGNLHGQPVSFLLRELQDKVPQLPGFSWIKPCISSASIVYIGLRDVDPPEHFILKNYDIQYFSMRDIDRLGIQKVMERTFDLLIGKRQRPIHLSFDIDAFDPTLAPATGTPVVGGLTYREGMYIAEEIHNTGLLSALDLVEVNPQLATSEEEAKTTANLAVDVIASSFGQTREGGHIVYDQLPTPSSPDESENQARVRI

[7] = target: T3, Proteasome subunit beta (Trypanosoma cruzi) (UniProt O96673); test: Trypanosoma cruzi proteasome chymotrypsin-like activity (TcProtChymo) assay.; also: in the data most compounds retested in dose-response had high values; format: functional; conditions: 9.37 µM
T3 sequence (whole entry): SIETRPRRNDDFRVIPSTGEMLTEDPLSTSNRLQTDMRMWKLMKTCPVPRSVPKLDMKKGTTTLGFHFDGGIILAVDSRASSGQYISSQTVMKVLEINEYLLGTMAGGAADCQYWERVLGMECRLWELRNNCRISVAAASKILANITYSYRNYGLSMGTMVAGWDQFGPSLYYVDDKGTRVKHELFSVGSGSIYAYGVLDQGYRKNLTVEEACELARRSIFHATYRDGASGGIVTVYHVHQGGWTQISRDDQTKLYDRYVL

[8] = organism: Homo sapiens; test: To identify inhibition of the IFN signalling (Jak-Stat) pathway via expression of an eGFP reporter gene under the control of an IFN-stimulated response element (ISRE) containing MxA promoter.; format: functional; conditions: 30 µM
[9] = target: T4, Tyrosyl-tRNA synthetase, putative (Trypanosoma cruzi (strain CL Brener)) (UniProt Q4DSP6); test: Trypanosoma cruzi tyrosyl tRNA synthetase (TcYRS) _High Tyrosine SOP; format: functional; conditions: 30 µM; also: in the data most compounds retested in dose-response had high values
T4 sequence (whole entry): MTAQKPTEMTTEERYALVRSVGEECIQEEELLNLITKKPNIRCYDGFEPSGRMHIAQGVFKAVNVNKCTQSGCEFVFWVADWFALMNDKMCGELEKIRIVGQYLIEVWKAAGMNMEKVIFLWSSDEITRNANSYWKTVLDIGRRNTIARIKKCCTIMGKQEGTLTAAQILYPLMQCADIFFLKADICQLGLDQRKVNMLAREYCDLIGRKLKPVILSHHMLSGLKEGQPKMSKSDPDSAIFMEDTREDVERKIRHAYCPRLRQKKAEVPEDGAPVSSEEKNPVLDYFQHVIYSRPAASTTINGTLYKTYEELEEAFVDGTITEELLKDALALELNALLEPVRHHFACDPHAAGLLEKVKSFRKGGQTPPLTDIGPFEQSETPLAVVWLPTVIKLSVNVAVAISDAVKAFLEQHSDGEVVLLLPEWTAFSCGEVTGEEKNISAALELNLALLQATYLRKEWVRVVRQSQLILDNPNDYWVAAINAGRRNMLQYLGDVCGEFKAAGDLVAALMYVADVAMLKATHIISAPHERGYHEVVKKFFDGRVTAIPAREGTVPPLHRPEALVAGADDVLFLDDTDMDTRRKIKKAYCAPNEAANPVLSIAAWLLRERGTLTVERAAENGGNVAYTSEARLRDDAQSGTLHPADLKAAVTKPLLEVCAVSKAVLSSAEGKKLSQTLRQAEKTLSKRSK

[10] = target: T4, Tyrosyl-tRNA synthetase, putative (Trypanosoma cruzi (strain CL Brener)); test: Trypanosoma cruzi tyrosyl tRNA synthetase (TcYRS) SOP; format: functional; conditions: 30 µM
[11] = target: Chromo domain-containing protein 1 (Saccharomyces cerevisiae (strain ATCC 204508 / S288c) (Baker's yeast)) (UniProt P32657); test: ScCHD-1 Enzyme Inhibition Assay; format: functional; conditions: 30 µM; also: in the data most compounds retested in dose-response had high values
Sequence of Chromo domain-containing protein 1 (Saccharomyces cerevisiae (strain ATCC 204508 / S288c) (Baker's yeast)) (P32657 whole entry, the tested form may be a part): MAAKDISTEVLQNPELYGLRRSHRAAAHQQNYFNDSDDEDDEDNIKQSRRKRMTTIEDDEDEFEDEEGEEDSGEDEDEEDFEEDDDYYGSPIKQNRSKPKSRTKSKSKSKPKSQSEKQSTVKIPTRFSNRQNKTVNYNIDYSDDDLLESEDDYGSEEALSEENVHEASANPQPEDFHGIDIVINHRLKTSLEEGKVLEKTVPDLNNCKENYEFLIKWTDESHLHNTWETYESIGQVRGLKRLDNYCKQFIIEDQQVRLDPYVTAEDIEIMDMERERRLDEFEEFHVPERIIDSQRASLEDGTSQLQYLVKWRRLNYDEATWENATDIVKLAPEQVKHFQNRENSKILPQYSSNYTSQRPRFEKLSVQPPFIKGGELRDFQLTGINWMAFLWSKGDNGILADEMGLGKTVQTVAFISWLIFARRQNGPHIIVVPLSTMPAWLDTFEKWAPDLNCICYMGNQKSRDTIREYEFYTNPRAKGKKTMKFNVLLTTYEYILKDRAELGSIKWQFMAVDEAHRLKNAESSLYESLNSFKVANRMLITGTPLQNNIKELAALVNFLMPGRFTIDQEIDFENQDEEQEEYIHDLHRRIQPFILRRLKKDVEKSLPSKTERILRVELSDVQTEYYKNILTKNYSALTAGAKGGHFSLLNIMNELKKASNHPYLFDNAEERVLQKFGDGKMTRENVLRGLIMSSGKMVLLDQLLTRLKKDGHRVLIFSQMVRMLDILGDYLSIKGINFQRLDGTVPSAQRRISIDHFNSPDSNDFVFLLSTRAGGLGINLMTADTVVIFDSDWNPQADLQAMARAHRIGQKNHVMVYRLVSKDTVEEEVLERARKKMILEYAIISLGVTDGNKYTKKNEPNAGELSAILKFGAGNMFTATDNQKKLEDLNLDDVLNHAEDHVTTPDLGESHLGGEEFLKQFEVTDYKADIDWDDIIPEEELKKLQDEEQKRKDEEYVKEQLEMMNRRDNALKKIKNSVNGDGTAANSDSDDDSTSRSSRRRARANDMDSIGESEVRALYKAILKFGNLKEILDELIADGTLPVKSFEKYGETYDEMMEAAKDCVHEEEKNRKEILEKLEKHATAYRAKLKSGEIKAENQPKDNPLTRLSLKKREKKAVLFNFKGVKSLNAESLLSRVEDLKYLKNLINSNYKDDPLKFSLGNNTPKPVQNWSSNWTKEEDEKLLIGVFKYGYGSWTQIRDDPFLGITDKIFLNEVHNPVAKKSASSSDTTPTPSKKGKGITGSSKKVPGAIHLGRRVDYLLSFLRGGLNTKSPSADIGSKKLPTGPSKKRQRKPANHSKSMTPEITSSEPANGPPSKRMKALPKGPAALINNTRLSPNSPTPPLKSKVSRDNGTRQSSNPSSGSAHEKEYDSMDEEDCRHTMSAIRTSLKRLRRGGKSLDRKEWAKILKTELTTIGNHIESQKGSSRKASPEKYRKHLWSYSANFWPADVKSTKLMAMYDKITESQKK

Sequence of Protein translocase subunit SecA (Escherichia coli (strain K12)) (P10408 whole entry): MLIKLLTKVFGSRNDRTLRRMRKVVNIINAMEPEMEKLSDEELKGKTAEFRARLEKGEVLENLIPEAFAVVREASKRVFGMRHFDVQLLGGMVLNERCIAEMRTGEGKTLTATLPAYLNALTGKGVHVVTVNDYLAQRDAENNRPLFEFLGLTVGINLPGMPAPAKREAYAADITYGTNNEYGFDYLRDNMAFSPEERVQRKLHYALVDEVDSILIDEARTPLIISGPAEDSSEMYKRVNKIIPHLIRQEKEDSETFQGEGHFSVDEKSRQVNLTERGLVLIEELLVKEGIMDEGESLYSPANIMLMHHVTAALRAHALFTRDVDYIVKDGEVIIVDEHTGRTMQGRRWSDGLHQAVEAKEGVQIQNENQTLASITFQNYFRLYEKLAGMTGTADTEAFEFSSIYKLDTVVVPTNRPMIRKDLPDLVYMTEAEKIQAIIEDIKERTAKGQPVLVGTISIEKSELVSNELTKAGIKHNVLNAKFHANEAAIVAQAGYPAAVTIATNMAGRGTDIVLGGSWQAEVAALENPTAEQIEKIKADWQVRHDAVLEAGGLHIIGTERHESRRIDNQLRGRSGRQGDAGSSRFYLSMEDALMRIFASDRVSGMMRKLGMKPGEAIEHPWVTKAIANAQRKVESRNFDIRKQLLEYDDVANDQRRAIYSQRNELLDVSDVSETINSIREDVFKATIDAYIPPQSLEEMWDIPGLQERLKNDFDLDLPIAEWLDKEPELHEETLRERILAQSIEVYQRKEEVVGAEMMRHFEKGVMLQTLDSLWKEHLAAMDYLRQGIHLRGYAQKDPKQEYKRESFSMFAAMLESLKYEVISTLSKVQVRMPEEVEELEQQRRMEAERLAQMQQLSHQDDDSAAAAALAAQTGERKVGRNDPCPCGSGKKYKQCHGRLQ

Structure (SMILES)	Percent Effect [1] [%]	Percent Effect [2] [%]	Percent Effect [3] [%]	Percent Effect [4] [%]	Percent Effect [5] [%]	Percent Effect [6] [%]	Percent Effect [7] [%]	Percent Effect [8] [%]	Percent Effect [9] [%]	Percent Effect [10] [%]	Percent Effect [11] [%]
CCn1c(C)cc(C(=O)N2CCCC(c3nc(C)no3)C2)c1C (stereo unspecified)	-3.15	15.6	3.61	-3.42	2.06	1.47	17.5	14.4	8.57	9.41	-22.5
O=C(c1ccncc1)N1CCCn2c(CN3CCCCC3)nnc2C1	-3.23	2.67	9.49	2.61	4.13	-5.36	5.9	-3.57	5.32	-1.28	1.13
Cc1cccc(CNC(CN2CCN(C)CC2)c2ccccc2)c1 (stereo unspecified)	-2.61	8.11	-13.3	17.7	3.23	29.5	7.3	25.7	5.38	11.1	-5.02
O=C(c1cnccn1)N1CCc2onc(CN3CCOCC3)c2C1	-1.8	0	11.9	-11	-6.75	2.87	11.8	13.9	1.08	2.56	-5.16
CCc1nnc2n1CCN(Cc1csc(-c3ccsc3)n1)C2	-1.79	-6.94	1.22	-3.25	0.68	0.883	13.5	-14.4	4.21	2.56	-0.47
Cc1cc(C(=O)N2CCN(C(=O)Cc3ccccn3)CC2)c(C)s1	-3.63	6.33	1.98	-0.00439	-1.54	-11	4.8	-10.2	7.29	7.59	5.75
O=S1(=O)C[C@@H]2[C@H](C1)N(Cc1cc(Cl)cc(Cl)c1)CCN2CC1CC1	-4.25	8	-0.723	-1.32	-2.24	1.56	12	22.5	2.73	11.1	-6.73
Cc1ccccc1CN1CCC(NCC2CNc3ccnn3C2)CC1 (stereo unspecified)	-0.777	0	-17.1	-4.24	1.27	1.24	11.4	-3.35	6.45	13.6	-5.59
Cc1c(NC(=O)NCC(C)N2CCOCC2)cccc1OC(F)F (stereo unspecified)	-4.46	8.11	0.188	0.607	0.391	2.5	8.03	-7.17	14.8	-3.66	-5.4
Cc1noc(C)c1CN(C)CC1CCCN1c1cccnn1 (stereo unspecified)	-3.03	13	1.18	-2.33	0.0979	0.21	11.7	11.2	6.67	18.8	-25.9
Cn1nc(CNC(=O)C2CCCC2)cc1C1CC1	-6.17	10.4	-2.49	-7.84	5.23	-0.645	2.79	6.93	0	16.7	-8.08
CCC(C)NC(=O)NCCCn1nc2ccccn2c1=O (stereo unspecified)	-2.08	13.5	-4.74	-3.56	7.08	-3.61	16.4	-114	1.48	18.5	-14.5
Cn1c(CC2CCS(=O)(=O)C2)nnc1SCCOc1cccc(Cl)c1 (stereo unspecified)	-2.94	10.8	-5.55	20.9	4.99	3.23	14.8	-7.24	4.3	16.1	-10.4
CN(CCCNc1cc(N2CCCC2CO)ncn1)S(C)(=O)=O (stereo unspecified)	-2.02	8.22	-20.8	7.67	-1.96	1.82	16.3	8.58	2.15	7.5	-5.59
CCc1nsc(NC2CCCn3nc(CC)nc32)n1 (stereo unspecified)	-6.19	8	-4.68	26	7.3	6.25	13.6	0.363	3.83	13.6	-7.22
c1cc(CNCC2CNc3ccnn3C2)cc(N2CCCCC2)n1 (stereo unspecified)	-3.28	19	-11.8	-8.9	13	-2.8	27.1	1.88	13.5	22.8	-27.6
